Experimental data published in PubChem BioAssay AID743441 (Broad Institute, 2014).
Potency and affinity values are given separately. The source made the active and inactive calls.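 The calls were made as follows: active = cell toxicity seen as a signal drop, with half-maximal potency at most twice the top valid dose; inconclusive = flat curve with a partial drop, or a poor fit; inactive = the rest, including rises in signal.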

Experiment: HEK293T cell cytotoxicity, dose response, cytotoxicity control, CellTiter-Glo luminescence, cherry-picked samples, set 4 (AID 743441)
Details: HEK293T viability, ATP luminescence CellTiter-Glo, 72 h; series mostly up to 26 µM

Row | SMILES | outcome
1 | CC1(Cc2ccccc2C#N)C(=O)Nc2cc(-c3ccccc3Cl)ccc21 (stereo not drawn) | inactive
2 | COC(=O)c1c(NC(=O)CCC(=O)O)sc(Cc2ccccc2)c1C | inactive
3 | CC[C@H]1OC(=O)[C@H](C)[C@@H](O[C@H]2C[C@@](C)(OC)[C@@H](O)[C@H](C)O2)[C@H](C)[C@@H](O[C@@H]2O[C@H](C)C[C@H](N(C)C)[C@H]2O)[C@](C)(O)C[C@@H](C)[C@@H]2N[C@@H](COCCOC)O[C@H]([C@H]2C)[C@]1(C)O | inactive
4 | C[C@@H]1CCCCO[C@H](CN(C)C(=O)CCCN(C)C)[C@H](C)CN([C@@H](C)CO)C(=O)c2cc(NC(=O)Nc3cccc4ccccc34)ccc2O1 | inactive
5 | O=C(O)c1cc([N+](=O)[O-])ccc1NCc1ccccc1 | inactive
6 | Cc1ccc(S(=O)(=O)N2CC[C@H]3[C@H](CO)Nc4ccc(Br)cc4[C@H]32)cc1 | inactive
7 | COc1ccc(NC(=O)c2ccc(-c3ccc([N+](=O)[O-])cc3)o2)cc1 | inactive
8 | Cc1ccc(C)c(NC(=O)CSc2nc3nc(-c4cccs4)cc(C(F)(F)F)c3c(=O)[nH]2)c1 | inactive
9 | CC(CNc1ccc(Cl)cc1)(CNc1ccc(Cl)cc1)[N+](=O)[O-] | inactive
10 | COc1cccc(C(=O)Nc2cc(C)nn2-c2ccccc2)c1OC | inactive
11 | C[C@@H]1CCCCO[C@H](CN(C)CC2CC2)[C@H](C)CN([C@@H](C)CO)C(=O)c2cc(NC(=O)Nc3cccc4ccccc34)ccc2O1 | inactive
12 | COc1ccc(Nc2oc(-c3ccco3)nc2S(=O)(=O)c2ccc(F)cc2)cc1 | inactive
13 | CCOC(=O)c1c(NC(=O)Cc2cccs2)sc(C)c1C | inactive
14 | COc1ccc2[nH]c3c(=O)n(CCCCC(=O)NCCC(C)C)c(=S)[nH]c3c2c1 | inactive
15 | Cc1cc(C)c(C#N)c(N2CCN(c3ccccc3)CC2)n1 | inactive
16 | CSc1nc(N)nc(SC2C=CCCC2)c1C#N (stereo not drawn) | inactive
17 | Cc1[nH]c(=S)sc1Cc1ccc(Cl)c(Cl)c1 | inactive
18 | Cc1noc(C)c1NC(=O)Nc1ccc2c(c1)C(=O)N([C@H](C)CO)C[C@@H](C)[C@@H](CN(C)C(=O)Nc1ccc3c(c1)OCO3)OCCCC[C@@H](C)O2 | inactive
